Experimental data from PubChem BioAssay AID1159580 (chemical genetic matrix, 2015).
In all, about 5,500 compounds went through this assay and about 2,000 (36%) were called active. Inconclusive results (about 18%) are left out. Rule as the data show it: active = normalized growth mostly below about 0.91 (no sharp cut-off); inconclusive = no clear call, values can overlap the other calls; inactive = mostly above about 0.92. This is one part of the list.

Assay: chemical genetic growth profiling, strain panel (AID 1159580);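 also: tested at 20 µM; growth read once vehicle control cultures reached saturation at 30 °C; 1 = growth at the plate median or of vehicle wells; lower values mean less growth of the strain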
Settings: S. cerevisiae deletion strains, growth OD
[1] = locus YCL061C, strain MRC1, stronger effect = lower value
[2] = locus YDL101C, strain DUN1, stronger effect = lower value
[3] = locus YHR030C, strain SLT2, stronger effect = lower value
[4] = locus YHR079C, strain IRE1, stronger effect = lower value
[5] = locus YJL095W, strain BCK1, stronger effect = lower value
[6] = locus YJR066W, strain TOR1, stronger effect = lower value
[7] = locus YLR113W, strain HOG1, stronger effect = lower value
[8] = locus YNL183C, strain NPR1, stronger effect = lower value
[9] = locus YOR231W, strain MKK1, stronger effect = lower value
[10] = locus YPL256C, strain CLN2, stronger effect = lower value

Measured: normalized growth

CCN(CCS(=O)(=O)c1ccc(C)cc1)S(=O)(=O)c1ccccc1
inactive: locus YAL013W, strain DEP1, stronger effect = lower value 1.02 | locus YBR229C, strain ROT2, stronger effect = lower value 1.01 | [1] 0.988 | [2] 0.991 | locus YDL134C, strain PPH21, stronger effect = lower value 0.987 | locus YDR150W, strain NUM1, stronger effect = lower value 1.01 | locus YEL061C, strain CIN8, stronger effect = lower value 0.987 | locus YGR078C, strain PAC10, stronger effect = lower value 0.998 | locus YGR229C, strain SMI1, stronger effect = lower value 0.999 | [3] 0.993 | locus YHR087W, strain rtc3, stronger effect = lower value 0.994 | locus YJR043C, strain POL32, stronger effect = lower value 1 | locus YJR075W, strain HOC1, stronger effect = lower value 0.995 | locus YKL190W, strain CNB1, stronger effect = lower value 0.998 | locus YLR039C, strain RIC1, stronger effect = lower value 1.05 | locus YLR058C, strain SHM2 (second series), stronger effect = lower value 0.998 | locus YLR085C, strain ARP6, stronger effect = lower value 1.06 | locus YLR262C, strain YPT6, stronger effect = lower value 1.05 | locus YML094W, strain GIM5, stronger effect = lower value 1.03 | locus YMR219W, strain ESC1, stronger effect = lower value 1.01 | locus YMR263W, strain SAP30, stronger effect = lower value 0.988 | locus YMR307W, strain GAS1, stronger effect = lower value 0.969 | locus YNL153C, strain GIM3, stronger effect = lower value 0.984 | locus YNL298W, strain CLA4 (second series), stronger effect = lower value 1.01 | locus YNL322C, strain KRE1, stronger effect = lower value 1.01 | locus YNR030W, strain Alg12, stronger effect = lower value 0.99 | locus YPL055C, strain LGE1, stronger effect = lower value 1.06 | locus YPL241C, strain CIN2, stronger effect = lower value 1 | locus YPR135W, strain CTF4, stronger effect = lower value 0.943

O=c1[nH][nH]c(=O)n1CCCc1cc2cccc3ccc4cccc1c4c32
inactive: locus YAR019C, strain CDC15, stronger effect = lower value 1 | locus YBL105C, strain PKC1, stronger effect = lower value 0.987 | locus YBR135W, strain CKS1, stronger effect = lower value 0.998 | locus YBR136W, strain MEC1, stronger effect = lower value 0.988 | locus YBR160W, strain CDC28, stronger effect = lower value 0.994 | locus YDL017W, strain CDC7, stronger effect = lower value 0.994 | locus YDL028C, strain MPS1, stronger effect = lower value 0.992 | [2] 0.984 | locus YDL108W, strain KIN28, stronger effect = lower value 0.988 | locus YDL132W, strain cdc53, stronger effect = lower value 0.99 | locus YDL214C, strain PRR2, stronger effect = lower value 0.968 | locus YDR052C, strain DBF4, stronger effect = lower value 0.991 | locus YDR054C, strain cdc34, stronger effect = lower value 0.994 | locus YDR226W, strain ADK1, stronger effect = lower value 0.995 | locus YDR477W, strain SNF1, stronger effect = lower value 0.979 | locus YER123W, strain YCK3, stronger effect = lower value 0.949 | locus YER133W, strain GLC7, stronger effect = lower value 0.97 | locus YFL009W, strain cdc4, stronger effect = lower value 0.994 | locus YFL029C, strain CAK1, stronger effect = lower value 0.999 | locus YFR003C, strain YPI1, stronger effect = lower value 0.981 | locus YFR019W, strain FAB1, stronger effect = lower value 0.935 | locus YFR028C, strain CDC14, stronger effect = lower value 0.987 | locus YGR040W, strain KSS1, stronger effect = lower value 0.95 | locus YGR052W, strain FMP48, stronger effect = lower value 0.936 | locus YGR092W, strain DBF2, stronger effect = lower value 0.9 | [3] 1.02 | [4] 1 | locus YHR082C, strain KSP1, stronger effect = lower value 0.986 | locus YHR205W, strain SCH9, stronger effect = lower value 0.915 | locus YIL147C, strain SLN1, stronger effect = lower value 0.983 | [5] 0.873 | locus YJL128C, strain PBS2, stronger effect = lower value 0.952 | locus YJL157C, strain FAR1, stronger effect = lower value 0.99 | locus YJR016C, strain ILV3, stronger effect = lower value 0.997 | locus YJR066W, strain TOR1 (second series), stronger effect = lower value 0.927 | [6] 0.964 | locus YKL048C, strain ELM1, stronger effect = lower value 0.956 | locus YKL067W, strain YNK1, stronger effect = lower value 0.971 | locus YKL101W, strain HSL1, stronger effect = lower value 0.937 | locus YKL193C, strain SDS22, stronger effect = lower value 0.992 | locus YKL203C, strain TOR2, stronger effect = lower value 0.985 | [7] 0.922 | locus YLR133W, strain CKI1, stronger effect = lower value 0.952 | locus YLR403W, strain SFP1, stronger effect = lower value 0.908 | locus YML070W, strain DAK1, stronger effect = lower value 0.942 | locus YMR001C, strain CDC5, stronger effect = lower value 0.992 | locus YMR205C, strain PFK2 (second series), stronger effect = lower value 0.973 | locus YMR277W, strain FCP1, stronger effect = lower value 0.989 | locus YNL006W, strain LST8, stronger effect = lower value 0.993 | locus YNL020C, strain ARK1, stronger effect = lower value 0.968 | locus YNL161W, strain CBK1, stronger effect = lower value 0.993 | [8] 0.911 | locus YNL207W, strain RIO2, stronger effect = lower value 0.995 | locus YNL222W, strain SSU72, stronger effect = lower value 0.996 | locus YNL307C, strain MCK1 (second series), stronger effect = lower value 0.909 | locus YOL078W, strain AVO1, stronger effect = lower value 0.993 | locus YOL136C, strain PFK27, stronger effect = lower value 0.94 | locus YOR061W, strain CKA2, stronger effect = lower value 0.975 | locus YOR119C, strain RIO1, stronger effect = lower value 0.993 | [9] 0.972 | locus YOR329C, strain SCD5, stronger effect = lower value 0.991 | locus YPL031C, strain PHO85, stronger effect = lower value 0.961 | locus YPL153C, strain RAD53, stronger effect = lower value 0.963 | locus YPL204W, strain HRR25, stronger effect = lower value 0.941 | locus YPL209C, strain IPL1, stronger effect = lower value 0.988 | [10] 1.08 | locus YPR025C, strain CCL1, stronger effect = lower value 0.998 | locus YPR106W, strain ISR1, stronger effect = lower value 0.985 | locus YPR111W, strain DBF20, stronger effect = lower value 0.973 | strain NNK1, stronger effect = lower value 0.991 | strain TSCII, stronger effect = lower value 0.994

C=CCSC[C@@H](N)C(=O)O
inactive: locus YAL021C, strain ccr4, stronger effect = lower value 0.993 | locus YAL026C, strain drs2, stronger effect = lower value 0.986 | locus YAL030W, strain snc1, stronger effect = lower value 1.01 | locus YBL061C, strain skt5, stronger effect = lower value 0.996 | locus YBR009C, strain hhf1, stronger effect = lower value 1 | locus YBR023C, strain chs3, stronger effect = lower value 0.987 | locus YBR171W, strain sec66, stronger effect = lower value 0.984 | locus YBR231C, strain swc5, stronger effect = lower value 1 | locus YBR279W, strain paf1, stronger effect = lower value 1 | locus YCL011C, strain gbp2, stronger effect = lower value 0.982 | locus YCL016C, strain dcc1, stronger effect = lower value 0.998 | [1] 0.981 | locus YCL069W, strain vba3, stronger effect = lower value 0.99 | locus YCR088W, strain abp1, stronger effect = lower value 0.994 | locus YDL005C, strain med2, stronger effect = lower value 0.988 | locus YDL040C, strain nat1, stronger effect = lower value 1.01 | locus YDR001C, strain nth1, stronger effect = lower value 0.986 | locus YDR069C, strain doa4, stronger effect = lower value 0.994 | locus YDR137W, strain rgp1, stronger effect = lower value 1.01 | locus YDR159W, strain sac3, stronger effect = lower value 0.991 | locus YDR195W, strain ref2 0.985 | locus YDR297W, strain sur2, stronger effect = lower value 1 | locus YDR334W, strain swr1, stronger effect = lower value 0.987 | locus YDR335W, strain msn5, stronger effect = lower value 0.997 | locus YDR392W, strain spt3, stronger effect = lower value 0.996 | locus YEL003W, strain gim4, stronger effect = lower value 0.996 | locus YEL037C, strain rad23, stronger effect = lower value 1.01 | locus YEL061C, strain CIN8 (second series), stronger effect = lower value 0.999 | locus YER015W, strain faa2, stronger effect = lower value 0.992 | locus YER016W, strain bim1, stronger effect = lower value 1.01 | locus YER111C, strain swi4, stronger effect = lower value 1.01 | locus YER155C, strain BEM2 (second series), stronger effect = lower value 1.03 | locus YFR010W, strain ubp6, stronger effect = lower value 0.986 | locus YGL167C, strain pmr1, stronger effect = lower value 0.992 | locus YGL173C, strain kem1, stronger effect = lower value 0.999 | locus YGL227W, strain vid30, stronger effect = lower value 0.986 | locus YGL240W, strain doc1, stronger effect = lower value 1 | locus YGL253W, strain hxk2, stronger effect = lower value 0.993 | locus YHR013C, strain ard1, stronger effect = lower value 1 | locus YHR027C, strain rpn1, stronger effect = lower value 1.01 | [3] 0.943 | [4] 0.96 | locus YHR142W, strain chs7, stronger effect = lower value 0.978 | locus YJL092W, strain hpr5, stronger effect = lower value 0.989 | locus YJL095W, strain BCK1 (second series), stronger effect = lower value 1.01 | [5] 0.936 | locus YJL115W, strain asf1, stronger effect = lower value 0.989 | locus YJL129C, strain trk1, stronger effect = lower value 0.992 | locus YJL154C, strain vps35, stronger effect = lower value 0.982 | locus YJL164C, strain tpk1, stronger effect = lower value 1 | locus YJL166W, strain qcr8, stronger effect = lower value 1 | [6] 0.901 | locus YKL160W, strain elf1, stronger effect = lower value 0.985 | locus YKR026C, strain gcn3, stronger effect = lower value 0.986 | locus YKR091W, strain srl3, stronger effect = lower value 1.01 | locus YLL001W, strain dnm1, stronger effect = lower value 0.987 | locus YLL026W, stronger effect = lower value 0.993 | locus YLL041C, strain sdh2, stronger effect = lower value 0.985 | locus YLR027C, strain aat2, stronger effect = lower value 0.993 | [7] 0.973 | locus YLR221C, strain rsa3, stronger effect = lower value 0.994 | locus YLR258W, strain gsy2, stronger effect = lower value 0.99 | locus YLR262C, strain YPT6 (second series), stronger effect = lower value 0.995 | locus YLR320W, strain mms22, stronger effect = lower value 1.01 | locus YLR342W, strain FKS1, stronger effect = lower value 1.02 | locus YLR357W, strain rsc2, stronger effect = lower value 1.01 | locus YLR370C, strain arc18, stronger effect = lower value 0.999 | locus YLR384C, strain iki3, stronger effect = lower value 0.993 | locus YML120C, strain ndi1, stronger effect = lower value 0.986 | locus YMR058W, strain fet3, stronger effect = lower value 0.992 | locus YMR125W, strain sto1, stronger effect = lower value 0.986 | locus YMR129W, stronger effect = lower value 0.985 | locus YMR205C, strain PFK2, stronger effect = lower value 1 | locus YMR231W, strain pep5, stronger effect = lower value 0.998 | locus YNL071W, strain lat1, stronger effect = lower value 1 | [8] 0.914 | locus YNL209W, strain ssb2, stronger effect = lower value 0.991 | locus YNL248C, strain rpa49, stronger effect = lower value 0.995 | locus YNL322C, strain KRE1 (second series), stronger effect = lower value 1 | locus YNR049C, strain mso1, stronger effect = lower value 0.997 | locus YOR001W, strain rrp6, stronger effect = lower value 0.997 | locus YOR070C, strain gyp1, stronger effect = lower value 0.992 | locus YOR080W, strain dia2, stronger effect = lower value 1 | locus YOR083W, strain WHI5, stronger effect = lower value 1.02 | locus YOR106W, strain vam3, stronger effect = lower value 1 | [9] 0.968 | locus YOR265W, strain rbl2, stronger effect = lower value 0.996 | locus YOR270C, strain vph1, stronger effect = lower value 1 | locus YOR290C, strain snf2, stronger effect = lower value 0.993 | locus YPL051W, strain arl3, stronger effect = lower value 0.998 | locus YPL078C, strain atp4, stronger effect = lower value 0.999 | locus YPL106C, strain sse1, stronger effect = lower value 0.986 | locus YPL240C, strain hsp82, stronger effect = lower value 0.999 | [10] 0.948
